Consider nine compounds from PubChem BioAssay (NCI).

Common to all, as to experiment: NCI-60 one-dose screen, 48 h (100 = growth as untreated, 0 = no growth, -100 = all killed)
What all share (details): 10 µM unless noted

For assay [1], the system named is SK-MEL-2 melanoma.
Assay [2] relates to EKVX NSCLC.
Assay [3] has as its system SN12C renal.
Assay [4] concerns UO-31 renal.
Assay [5] deals with TK-10 renal.
Assay [6] has as its system ACHN renal.
The test system of assay [7] is CAKI-1 renal.
For assay [8], the system named is A498 renal.
For assay [9], the system named is CCRF-CEM leukemia.
For assay [10], the system named is MOLT-4 leukemia.
Assay [11] concerns SR leukemia.
Assay [12] relates to OVCAR-8 ovarian.
The subject of assay [13] is OVCAR-5 ovarian.
The test system of assay [14] is IGROV1 ovarian.
The subject of assay [15] is OVCAR-3 ovarian.
For assay [16], the system named is HS 578T breast.
Assay [17] concerns NCI/ADR-RES ovarian.
Assay [18] deals with OVCAR-4 ovarian.
In assay [19] the test system is SK-OV-3 ovarian.
Assay [20] concerns RPMI-8226 leukemia.

The panel holds about 83,000 compounds, 20% with a hit somewhere; the sample as a whole holds those more often.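 Single-dose data. Exposure time 48 hours. Values below 10 considered active.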 Unmarked numbers belong to inactive results. The source made the active and inactive calls.

As to `NCCCNc1nc2ccccc2c2c(=O)c3cc(C(F)(F)F)ccc3sc12`, the growth in assay [1] is 89.7%; in [2], 71.6%; in assay [3] it was 51.9%; in assay [4], 31.9%; in assay [5] it was 51.9%; in [6] it was -10.8% (active). The growth in assay [7] was -67.7% (active); in assay [8], 23.6%; in assay [9], 5.18% (active); in [10] it was -20.1% (active); in assay [11] it was -14.9% (active); in assay [12], 0.22% (active). Further, the growth was 69.8% in [13]; 34.8% in assay [14]; -72.4% (active) in assay [15]; 12.2% in assay [16]; -15.9% (active) in [17].
With `CN1C(=O)CNC(=O)[C@H](NC(=O)c2nc3ccccc3cc2O)CSSC[C@H]1C(=O)NCCCc1nc2ccccc2cc1O`, the growth in assay [1] was -12.5% (active); in assay [2] it was 85.4%; in assay [3], 73.4%; in assay [4], 62.6%; in [5], 75%; in assay [6], 82.3%. The growth was 107% in assay [7]; 118% in assay [8]; 14.3% in assay [9]; -4.7% (active) in assay [10]; -46.3% (active) in [11]; 86.2% in assay [12]. Further, the growth was 121% in assay [13]; 96% in assay [18]; 113% in assay [19]; 9.86% (active) in [15]; 90.7% in [16]; 102% in [17].
As for `CC1=C([Se]CC(OC(=O)[C@@H](CSSC(C)(C)C)NC(=O)OC(C)(C)C)C(=O)NC(C)(C)C)C(=O)c2ccccc2C1=O` (stereo partly drawn), the growth is 7.82% (active) in assay [1]; -74.2% (active) in assay [2]; -73.3% (active) in assay [3]; 15.4% in assay [4]; -96% (active) in assay [5]; -83% (active) in assay [6]. The growth in assay [7] is -52.1% (active); in assay [8] it was -28.9% (active); in assay [9], -21.6% (active); in assay [10], 15.8%; in [11], 22%; in assay [12] it was -73.7% (active). Besides, the growth in assay [13] was -75.8% (active); in assay [19], -100% (active); in [14], 8.36% (active); in assay [15], -99.2% (active); in assay [16] it was -11.2% (active); in [17] it was -78.9% (active).
For the compound `CN(C)CC#Cc1ccc2ncc(C#N)c(Nc3ccc(F)c(Cl)c3)c2c1`, the growth in [1] was 38.3%; in assay [2], 30.8%; in assay [3] it was 35.4%; in assay [4], 18%; in assay [5] it was 27.1%; in assay [6], 10.5%. The growth in assay [7] is 17.1%; in [8] it was -11.8% (active); in assay [9], 81.7%; in [10], 53.7%; in [20], 50.3%; in assay [12], 45.2%. Besides, the growth in [13] was 54.8%; in assay [18] it was 38.1%; in assay [19] it was 17.4%; in [14], 3.51% (active); in [15] it was 54.9%; in assay [16] it was 52.1%.
With `N#CC1=C(N)Oc2c(sc3c(Br)cccc23)C1c1ccc([N+](=O)[O-])cc1` (stereo not drawn), the growth in assay [1] was 39.6%; in [2] it was 58.9%; in assay [3], 13.5%; in assay [4] it was 34.6%; in assay [5], 71.9%; in assay [6], 26.8%. The growth in assay [7] was 27.1%; in assay [8], -11.8% (active); in assay [9], 10%; in assay [10], 5.93% (active); in assay [11] it was -8.87% (active); in assay [12] it was 25.3%. In addition, the growth in assay [13] is 31.1%; in [18] it was 39.8%; in assay [19], 34%; in assay [15] it was 3.67% (active); in assay [16], 10.8%; in [17], -26.9% (active).
As to `N#C/C(=C\c1ccc(F)cc1)n1nc2cccc(F)c2n1`, the growth in assay [1] was 58.7%; in [2], 71.1%; in assay [3] it was 76.2%; in [4] it was 41%; in assay [5], 60.7%; in assay [6] it was 42.9%. For the same compound, the growth is 24.8% in assay [7]; 11.7% in [8]; 25.6% in assay [9]; 52.3% in assay [10]; 13.7% in assay [11]; 81.2% in assay [12]. The growth in assay [13] is 79.7%; in assay [19], 74.9%; in assay [14] it was 73.1%; in assay [15], -3.76% (active); in [16], 27.6%; in assay [17], 8.9% (active).
In the case of `Cc1c(C(=O)/C=C/Nc2c(Cl)cc(S(N)(=O)=O)cc2Cl)sc2nc3ccccc3n12`, the growth in assay [1] is 109%; in assay [2] it was 106%; in assay [3] it was 102%; in assay [4] it was 89.2%; in assay [5], 111%; in [6], 99%. The growth was 98.5% in assay [7]; 101% in assay [8]; 102% in assay [9]; 106% in assay [10]; 110% in assay [11]; 101% in [12]. In addition, the growth is 106% in assay [13]; 116% in assay [18]; 111% in [14]; 107% in assay [15]; 105% in assay [16].
Take `CC1Cc2c(ncn3c(-c4ccc(F)cc4)nnc23)N(C)c2ccccc21` (stereo not drawn): the growth in [1] is 99.6%; in [2], 32.8%; in assay [3], 19.8%; in assay [4], 27.6%; in [5], 21.8%; in assay [6] it was 44%. The growth is 55.5% in [7]; 28.3% in assay [8]; 49.3% in assay [9]; 82.1% in assay [10]; 25% in assay [11]; 57.1% in assay [12]. Moreover, the growth is 78% in assay [13]; 76.3% in assay [19]; 6.26% (active) in [15]; 26.1% in assay [16]; 41% in assay [17].
For `COc1cccc(Cc2cc(-c3ccccc3)nn(CC(=O)c3ccccc3)c2=O)c1`, the growth is 85.4% in [1]; 65.1% in assay [2]; 59.3% in assay [3]; 65.1% in assay [4]; 72.1% in [5]; 52% in [6]. The growth is 59.6% in assay [7]; 52.1% in assay [8]; 39.1% in assay [9]; 22.7% in assay [10]; 0.342% (active) in assay [11]; 58.7% in assay [12]. The growth in assay [13] is 96.4%; in assay [18], 69.5%; in [15] it was 64.9%; in [16] it was 66.9%; in assay [17] it was 57.2%.
